The values below come from PubChem BioAssay (NCI).

Compounds without any hit were thinned out: in the full panel of roughly 83,000, 20% have a hit.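 For each line, cells grew in 96-well plates with the test compound present at a single concentration for 48 hours.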 Unmarked numbers belong to inactive results. Active and inactive are the calls of the source. Rule for the calls: active = growth percent below 10; inactive = the rest.

This experiment relates to HCT-116 colon. In words: NCI-60 one-dose screen, 48 h (100 = growth as untreated, 0 = no growth, -100 = all killed). To be noted: 10 µM.
On to `c1ccc(Sc2ccccc2)cc1`, for which the growth was 110%. As for `CCCCC(O)c1ccccc1` (stereo unspecified), the growth is 108%. For `C[N+](C)=c1ccc2nc3c(cc(Nc4ccccc4)c4ccccc43)oc-2c1` the value was 47.1%; for `CCc1nc(N)nc(N)c1-c1ccc(Cl)cc1`, 25.4%. For `FC(F)(F)c1ccc2c(c1)N(CCCN1CCN(C3CC3)CC1)c1ccccc1S2`, the growth was 42.7%. For `N#CC(=Nc1cccc(F)c1)C1=C(O)c2ccccc2C1=O` the value was 97%; for `COC(=O)c1ccccc1N(C)C`, 98.4%. As for `COc1ccc(C(=O)C(Br)C(Br)C(=O)O)cc1` (stereo unspecified), the figure is 94.9%. Take `COC1=CC(=O)c2nc(Cl)ccc2C1=O`: the growth was -32.7% (active). `O=C(NCc1ccco1)Nc1c(Cl)cc(Cl)cc1Cl`: the growth was 95.5%.

On to `O=[N+]([O-])c1cccc(N=Nc2ccc(O)cc2O)c1`, for which the growth was 14.3%.

Regarding `CC[N+](C)(CC)CCO`, the growth is 105%. Take `COc1cc(/C=C/C(=O)c2ccccc2)cc(OC)c1OC`: the growth was 20.6%. As for `N#Cc1c(N)sc(=S)c2c1CCCC2`, the figure is 104%; as for `CNc1nc(NC)c2cn[nH]c2n1`, 99.4%; as for `NCCC(=O)c1ccc(Cl)cc1`, 102%. On to `C[C@]12CC[C@@H]3c4ccc(OCC(=O)O)cc4CC[C@H]3[C@@H]1CCC2=O`, for which the growth is 103%. As to `COc1ccc(NC(=O)CCl)cc1`, the growth was 53.5%. As for `O=[N+]([O-])c1ccc(CO)cc1`, the figure is 101%; as for `NNc1ccccc1C(=O)O`, 112%; as for `c1ccc(Cc2ccccc2)cc1`, 114%.
